Assay results taken from PubChem BioAssay (NCATS).
Inconclusive results are not listed. Calls of active or inactive are those of the source. The call rests on the fitted dose curve; in most records, active means well fitted inhibition curve with a large enough effect; inconclusive means small, poorly fitted or top-dose-only effect; inactive means no such curve, though single readings can be large or run the other way.

molecular target: Cytochrome P450 2D6 (Homo sapiens) (UniProt P10635); assay: qHTS Assay for Inhibitors and Substrates of Cytochrome P450 2D6 (AID 891); conditions: recombinant CYP2D6, luciferin-ME EGE luminescence; series mostly up to 11.4 µM; activity change, negative = inhibition: at the top concentration; further: nearly all actives have a fitted effect of over 60% in size
Sequence (P10635 whole entry, looked up): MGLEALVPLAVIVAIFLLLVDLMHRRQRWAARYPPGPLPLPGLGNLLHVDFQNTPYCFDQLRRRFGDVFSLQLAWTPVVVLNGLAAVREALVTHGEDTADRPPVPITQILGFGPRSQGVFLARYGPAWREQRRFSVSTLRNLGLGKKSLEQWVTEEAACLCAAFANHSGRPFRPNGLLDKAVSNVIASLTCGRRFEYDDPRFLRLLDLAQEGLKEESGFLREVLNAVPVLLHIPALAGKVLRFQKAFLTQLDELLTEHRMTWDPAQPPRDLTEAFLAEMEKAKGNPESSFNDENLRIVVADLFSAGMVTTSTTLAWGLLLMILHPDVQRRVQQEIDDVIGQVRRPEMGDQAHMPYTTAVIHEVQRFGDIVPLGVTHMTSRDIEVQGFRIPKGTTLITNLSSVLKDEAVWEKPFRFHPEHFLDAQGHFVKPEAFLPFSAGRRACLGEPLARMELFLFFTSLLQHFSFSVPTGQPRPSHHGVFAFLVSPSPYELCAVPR
Experimental: NIH Molecular Libraries Screening Centers Network [MLSCN]
NIH Chemical Genomics Center [NCGC]
The P450 gene superfamily is involved in the metabolism and clearance of xenobiotics. This assay used human CYP2D6 to measure the demethylation of ethylene glycol ester of luciferin 6' methyl ether (Luciferin-ME EGE; […]) to luciferin. The luciferin is then measured by luminescence after the addition of a luciferase detection reagent. Luciferin-ME EGE concentration in the assay was equal to its Km for CYP2D6. Inhibitors and some substrates limit the production of luciferin, and decrease measured luminescence.
NCGC Assay Protocol Summary:
Two uL of enzyme and substrate mix (final concentrations: 5nM CYP2D6, 30uM Luciferin-ME EGE, 100mM KPO4) were dispensed into a white, solid bottom 1536-well microtiter plate. 23nL of compound was transferred by a pin tool. The plate was incubated at room temperature for 10 min. Two uL of an NADPH regeneration solution (Promega supplied reagent) was dispensed and the reaction was allowed to continue for 60 min at room temperature. Then the reaction was stopped by reconstituted luciferin detection buffer. After another 20 min of incubation the plate was read on the ViewLux (Perkin Elmer) at 60 sec exposure and 2x2 binning. This protocol was carried out with Promega-Glo reagents and further information can be found at http://www.promega.com/tbs/tb325/tb325.pdf. Data were normalized to the to AC100 inhibition (1.43 uM quinidine).
Keywords: P450, CYP2D6, Luciferase, MLSMR, MLSCN, NIH Roadmap, qHTS, NCGC
On the % scale 0 is the no-effect control and ±100 the full control effect; potency means the concentration at half of the fitted maximal effect.

Structure (SMILES)	activity change, negative = inhibition	Potency
CCOC(=O)CCN1C(=O)[C@H]2[C@@H]3[C@H](O)[C@H](O)CC(=O)[C@H]3CC[C@H]2C1=O	24.8% (inactive)	–
Cc1ccc(/C=C/C2=CC3(C)CC2(C)C(c2ccc(C)cc2)CC3=O)cc1 (stereo not given)	-17.2% (inactive)	–
CCCCCC(=O)c1cc(CC(C(=O)OC)C(=O)OC)cc2cc(OC)c(OC)cc12	-15.5% (inactive)	–
CCCCCCCC#Cc1ccccc1/C=N/S(=O)c1ccc(C)cc1 (stereo not given)	1.4% (inactive)	–
C=C/C1=C/Cc2ccccc2C(C[N+](=O)[O-])C(C(=O)OC)(C(=O)OC)C1 (stereo not given)	-7.55% (inactive)	–
CCC(=O)[C@]12O[C@@]3(C4C(=O)OCCC41)N(CC)C(C)=C(C(=O)OC)C(c1ccccc1)N3C2=O (stereo not given in full)	0.191% (inactive)	–
COc1cc(C2c3[nH]c4ccccc4c3CC3C(=O)N4C(Cc5c([nH]c6ccccc56)C4c4cc(OC)c(OC)c(OC)c4)C(=O)N32)cc(OC)c1OC (stereo not given)	-3.11% (inactive)	–
CCN1C(=O)[C@H]2[C@H]3[C@H](O)[C@H](O)C/C(=N/OC[C@@H](C)[C@H](OCc4ccccc4)C(C)C)[C@@H]3CC[C@@H]2C1=O	22.9% (inactive)	–
COC(=O)NC(/C(C(=O)OC)=C(\C)NCc1ccccc1)c1ccc2ccccc2c1 (stereo not given)	–	2 µM (active)
CC(=O)OCC1OC(C#CC2=CCCCC2)C=CC1OC(C)=O (stereo not given)	-19.3% (inactive)	–
COc1ccc(O[C@H]2C=C[C@@H](c3ccccc3)O[C@H]2COC(=O)CC/C(C)=N/O[C@@H]2O[C@H](COC(C)=O)[C@H](OC(C)=O)[C@H](OC(C)=O)[C@H]2OC(C)=O)cc1	–	3.16 µM (active)
CC1(C)OC(C(O)(c2cccc3c2oc2ccccc23)c2cccc3c2oc2ccccc23)C(C(O)(c2cccc3c2oc2ccccc23)c2cccc3c2oc2ccccc23)O1 (stereo not given)	2.82% (inactive)	–
CC(C)=CCC/C(C)=C/C=C/C1=CC2(C)CC1(C)C(/C=C(\C)CCC=C(C)C)CC2=O (stereo not given)	15.1% (inactive)	–
CC(=O)OC[C@H]1O[C@@H](O/N=C\[C@@H](C)[C@H](OCc2ccccc2)C(C)C)[C@H](OC(C)=O)[C@@H](OC(C)=O)[C@H]1OC(C)=O	–	3.98 µM (active)
C=CCOC(=O)C(C(C)=O)C(NC(=O)OC)c1ccc(F)cc1 (stereo not given)	0.687% (inactive)	–
CC(=O)OC[C@@H]1O[C@@H](O/N=C2/C[C@@H](O)[C@@H](O)[C@@H]3[C@@H]4C(=O)N(Cc5ccccc5)C(=O)[C@H]4CC[C@@H]23)[C@H](OC(C)=O)[C@H](OC(C)=O)[C@@H]1OC(C)=O	–	3.98 µM (active)
COC(=O)NC(CC(C)=O)c1ccco1 (stereo not given)	6.42% (inactive)	–
O=Cc1ccc(OC2C=CC(C#Cc3ccccc3)OC2CO)cc1 (stereo not given)	-6.94% (inactive)	–
CO[C@@H]1COC(=O)CCC[C@@H](C)[C@H](OC)COC(=O)CCC[C@H]1C	34.5% (inactive)	–
CC(=O)OC[C@@H]1O[C@H](C/C=N\O[C@@H](C)CN2CCCCc3nc(C)c(C)cc32)C=C[C@@H]1OC(C)=O	–	3.16 µM (active)

Structure (SMILES)	activity change, negative = inhibition	Potency
COC(=O)NC(/C=C/c1ccco1)[C@@]1(C(=O)OC)CCCC1=O (stereo not given in full)	13.1% (inactive)	–
COc1ccc(C#CC2C=CC(Oc3cc(C)cc(C)c3)C(CO)O2)cc1 (stereo not given)	–	3.98 µM (active)
COC(=O)NC(CC(C)=O)c1ccccc1 (stereo not given)	-6.32% (inactive)	–
COCC#Cc1ccc(C2NC(C(=O)O)CCC2C)cc1 (stereo not given)	29.8% (inactive)	–
COC(=O)NC(c1ccco1)[C@]1(C(C)=O)CCCC1=O (stereo not given in full)	2.79% (inactive)	–
CCCCCCC(=O)Cc1cc(OC)c(OC)cc1C=C(C(=O)OCC)C(=O)OCC	6.28% (inactive)	–
COC(=O)[C@@H]1CC[C@H](C)[C@@H](c2ccc(C)cc2)N1C(=O)c1ccc(/C=N\OC[C@@H](C)[C@H](OCc2ccccc2)C(C)C)cc1	–	3.98 µM (active)
C=COCC1CN2C(CCC(C)C2c2ccc(Br)cc2)C(=O)O1 (stereo not given)	4.94% (inactive)	–
COc1cccc([C@H]2Oc3ccc(OC)cc3/C(=N\O[C@@H]3O[C@H](COC(C)=O)[C@H](OC(C)=O)[C@H](OC(C)=O)[C@H]3OC(C)=O)[C@@H]2O)c1	–	3.16 µM (active)
CCOC(=O)N/N=C1/C[C@@H](O)[C@@H](O)[C@@H]2[C@@H]3C(=O)N(C4CCCCC4)C(=O)[C@H]3CC[C@@H]12	26.9% (inactive)	–
CC1Cc2c(COc3ccccc3)nc3c(c2CO1)CN(CCOc1ccccc1)CC3 (stereo not given)	-9.46% (inactive)	–
CCOP(=O)(CC(C(C)=O)C(O)c1ccccc1)OCC (stereo not given)	12.1% (inactive)	–
O=C1C=CC2(OCCCO2)C(Br)=C1	3.6% (inactive)	–
COc1cccc(C2NC(C(=O)O)CCC2C)c1 (stereo not given)	17.4% (inactive)	–
COC(=O)NC(c1ccco1)[C@@]1(C(=O)OC)CCCC1=O (stereo not given in full)	20.6% (inactive)	–
CN1CCc2nc(-c3ccccc3)c(-c3ccccc3)cc2C1	15.8% (inactive)	–
CC12C=C(/C=C/c3ccc(F)cc3)C(C)(C1)C(c1ccc(F)cc1)CC2=O (stereo not given)	-9.74% (inactive)	–
Cc1cc2c(nc1C)CCCN2C[C@H](O)CN1CCCc2nc(-c3ccc(Br)cc3)ccc21	–	3.16 µM (active)
CC(=O)OCC1OC(C#Cc2ccccc2)C=CC1OC(C)=O (stereo not given)	-5.61% (inactive)	–
CC(C)CC1OCCC=CC1C (stereo not given)	-1.81% (inactive)	–
